PubChem BioAssay (NCI)
Compounds without any hit were thinned out: in the full panel of roughly 79,000, 15% have a hit. The source made the active and inactive calls. No stated cut-off is given here; in the data, active means growth inhibition above about 70%; inactive means the rest.

What was measured:
[1] = NCI Yeast Anticancer Drug Screen. Data for the wt1 strain (AID 149);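 further: 0% = growth of vehicle-treated wt1 cultures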; settings: S. cerevisiae wt1 strain (SPY 50644) growth inhibition, stronger effect = higher value
In short: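 Measured: growth of wt1 yeast under compound versus vehicle treatment, reported as inhibition.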

[2] = NCI Yeast Anticancer Drug Screen. Data for the rad50EPP+ strain (AID 151);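 further: 0% = growth of vehicle-treated control cultures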; settings: S. cerevisiae rad50 mutant strain, stronger effect = higher value
In short: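 In this screen, rad50EPP+ yeast were exposed to compounds. Growth inhibition was scored against vehicle-treated controls.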

[3] = NCI Yeast Anticancer Drug Screen. Data for the mgt1 strain (AID 153); settings: S. cerevisiae mgt1 mutant growth inhibition, stronger effect = higher value
In short: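 mgt1 strain exposed; growth vs vehicle control recorded as inhibition.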

[4] = NCI Yeast Anticancer Drug Screen. Data for the rad50 strain (AID 155);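 further: 0% = growth of vehicle-only cultures of the same strain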; settings: S. cerevisiae rad50 strain growth inhibition, stronger effect = higher value
In short: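 Growth of the mutant yeast was measured after compound exposure and referenced to vehicle-treated cultures.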

[5] = NCI Yeast Anticancer Drug Screen. Data for the mec2-1 strain (AID 157); settings: S. cerevisiae mec2-1 strain, stronger effect = higher value
In short: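 Vehicle-treated cultures served as reference for growth inhibition of compound-exposed mec2-1 yeast.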

[6] = NCI Yeast Anticancer Drug Screen. Data for the rad14 strain (AID 159);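 further: 0% = growth of vehicle-treated control cultures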; settings: S. cerevisiae rad14 strain growth inhibition, stronger effect = higher value
In short: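 Here, inhibition of yeast growth was measured after compound exposure, using a strain with a genetic defect in DNA damage repair and vehicle-treated cultures as the reference.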

[7] = NCI Yeast Anticancer Drug Screen. Data for the sgs1 mgt1 strain (AID 161);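 further: 0% = growth of cultures given vehicle only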; settings: S. cerevisiae sgs1 mgt1 strain, stronger effect = higher value
In short: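 Genetically altered yeast, compound exposure, growth inhibition relative to vehicle.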

[8] = NCI Yeast Anticancer Drug Screen. Data for the CLN2oe strain (AID 163);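 further: 0% = growth of vehicle-only control cultures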; settings: S. cerevisiae CLN2oe strain, stronger effect = higher value
In short: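 Inhibition relative to vehicle-treated yeast is reported. Cells: strain with genetic alteration in cell-cycle control, grown with compound.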

[9] = NCI Yeast Anticancer Drug Screen. Data for the cln2 rad14 strain (AID 165);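 further: 0% = growth equal to vehicle treated cultures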; settings: S. cerevisiae cln2 rad14 strain, stronger effect = higher value
In short: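 Each compound was tested on cln2 rad14 yeast. Inhibition of growth was calculated against vehicle-exposed controls.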

[10] = NCI Yeast Anticancer Drug Screen. Data for the bub3 strain (AID 167); settings: S. cerevisiae bub3 mutant strain, stronger effect = higher value
In short: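 Whole-cell yeast assay. The mutant strain was incubated with compounds, and growth inhibition was determined by comparison with vehicle-treated cells.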

[11] = NCI Yeast Anticancer Drug Screen. Data for the wt2 strain (AID 169);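 further: 0% = growth of vehicle-treated yeast cultures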; settings: S. cerevisiae wt2 strain growth inhibition, stronger effect = higher value
In short: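 Inhibition of yeast growth was determined after compound treatment, normalised to controls receiving only vehicle.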

[12] = NCI Yeast Anticancer Drug Screen. Data for the mlh1 strain (AID 171);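 further: 0% = growth of vehicle-treated control cultures of the same strain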; settings: S. cerevisiae mlh1 strain growth inhibition, stronger effect = higher value
In short: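 Vehicle-normalised growth inhibition of a repair- or checkpoint-altered yeast strain following compound treatment.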

[13] = NCI Yeast Anticancer Drug Screen. Data for the sgs1 strain (AID 173);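 further: 0% = growth of vehicle-only control cultures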; settings: S. cerevisiae sgs1 mutant, stronger effect = higher value
In short: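 Screen format: yeast with repair or checkpoint alterations, compound exposure, growth read relative to vehicle.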

[14] = NCI Yeast Anticancer Drug Screen. Data for the mlh1 rad18 strain (AID 175); settings: S. cerevisiae mlh1 rad18 strain growth inhibition, stronger effect = higher value
In short: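 Vehicle-treated cultures served as the reference for growth inhibition in a yeast strain carrying DNA damage repair alterations exposed to each compound.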

[15] = NCI Yeast Anticancer Drug Screen. Data for the rad18 strain (AID 177); settings: S. cerevisiae rad18 mutant growth inhibition, stronger effect = higher value
In short: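 Test articles were incubated with altered yeast defective in DNA damage repair. Results are given as inhibition of growth versus vehicle.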

[16] = at 5.0 µM (retest, dose inferred, filed as 0.5)
[17] = at 50.0 µM (retest, dose inferred, filed as 5.0)

Measured: growth inhibition

CC(C)(C)[Si](C)(C)OCC1OC(n2cnc3c(N)ncnc32)C2OC(=S)OC12 (stereo unspecified)
active: [4]; at 100.0 µM 98% | [6]; at 100.0 µM 96% | [9]; [17] 98% | [13]; at 100.0 µM 80% | [15]; at 100.0 µM 86%
inactive: [1]; at 1.2 µM 1% | [1]; at 3.7 µM -1% | [1]; at 11.0 µM 0% | [1]; at 33.0 µM 2% | [1]; at 100.0 µM 17% | [2]; at 1.2 µM -5% | [2]; at 3.7 µM -6% | [2]; at 11.0 µM -3% | [2]; at 33.0 µM 3% | [2]; at 100.0 µM 8% | [3]; at 1.2 µM -1% | [3]; at 3.7 µM 0% | [3]; at 11.0 µM 0% | [3]; at 33.0 µM -29% | [3]; at 100.0 µM 14% | [4]; at 1.2 µM -1% | [4]; at 3.7 µM 5% | [4]; [16] 5% | [4]; at 11.0 µM -19% | [4]; at 33.0 µM 17% | [4]; [17] 45% | [4]; at 50.0 µM 4.45% | [5]; at 1.2 µM 0% | [5]; at 3.7 µM 2% | [5]; [16] 5% | [5]; at 11.0 µM 2% | [5]; at 33.0 µM 7% | [5]; [17] 56% | [5]; at 50.0 µM 40% | [5]; at 100.0 µM 28% | [6]; at 1.2 µM 0% | [6]; at 3.7 µM 2% | [6]; at 11.0 µM 3% | [6]; at 33.0 µM 11% | [7]; [16] 5% | [7]; [17] 29% | [7]; at 50.0 µM 11.6% | [8]; at 1.2 µM -2% | [8]; at 3.7 µM -3% | [8]; at 11.0 µM -1% | [8]; at 33.0 µM -2% | [8]; at 100.0 µM 9% | [9]; [16] 3% | [9]; at 50.0 µM -15.6% | [10]; at 1.2 µM 0% | [10]; at 3.7 µM 2% | [10]; [16] -42% | [10]; at 11.0 µM 3% | [10]; at 33.0 µM 3% | [10]; [17] 3% | [10]; at 50.0 µM 48.4% | [10]; at 100.0 µM 10% | [11]; at 1.2 µM -1% | [11]; at 3.7 µM 9% | [11]; at 11.0 µM 1% | [11]; at 33.0 µM 2% | [11]; at 100.0 µM 36% | [12]; at 1.2 µM -1% | [12]; at 3.7 µM -2% | [12]; at 11.0 µM -3% | [12]; at 33.0 µM 0% | [12]; at 100.0 µM 37% | [13]; at 1.2 µM -1% | [13]; at 3.7 µM 2% | [13]; at 11.0 µM 4% | [13]; at 33.0 µM 14% | [14]; [16] 7% | [14]; [17] 22% | [14]; at 50.0 µM 48.1% | [15]; at 1.2 µM -1% | [15]; at 3.7 µM 1% | [15]; at 11.0 µM 6% | [15]; at 33.0 µM 22%

CN(Cc1cccc2ccccc12)Cc1cccc2ccccc12
inactive: [1]; at 1.2 µM 1% | [1]; at 3.7 µM 1% | [1]; at 11.0 µM -1% | [1]; at 33.0 µM -2% | [1]; at 100.0 µM -1% | [2]; at 1.2 µM -1% | [2]; at 3.7 µM 5% | [2]; at 11.0 µM 24% | [2]; at 33.0 µM 34% | [2]; at 100.0 µM 36% | [3]; at 1.2 µM -2% | [3]; at 3.7 µM -3% | [3]; at 11.0 µM -7% | [3]; at 33.0 µM -2% | [3]; at 100.0 µM 3% | [4]; at 1.2 µM 0% | [4]; at 3.7 µM -3% | [4]; [16] 1% | [4]; at 11.0 µM 7% | [4]; at 33.0 µM 6% | [4]; at 50.0 µM 60.5% | [4]; at 100.0 µM 9% | [5]; at 1.2 µM -2% | [5]; at 3.7 µM -2% | [5]; [16] 15% | [5]; at 11.0 µM -3% | [5]; at 33.0 µM 1% | [5]; [17] 26% | [5]; at 50.0 µM 16.7% | [5]; at 100.0 µM 11% | [6]; at 1.2 µM 0% | [6]; at 3.7 µM 2% | [6]; at 11.0 µM 0% | [6]; at 33.0 µM 13% | [6]; at 100.0 µM 30% | [7]; [16] 2% | [7]; [17] 51% | [7]; at 50.0 µM 59.7% | [8]; at 1.2 µM -3% | [8]; at 3.7 µM -6% | [8]; at 11.0 µM -18% | [8]; at 33.0 µM -15% | [8]; at 100.0 µM -17% | [9]; [16] -17% | [9]; [17] 10% | [9]; at 50.0 µM 33.2% | [10]; at 1.2 µM -2% | [10]; at 3.7 µM 1% | [10]; [16] -12% | [10]; at 11.0 µM -25% | [10]; at 33.0 µM 6% | [10]; at 100.0 µM 2% | [11]; at 1.2 µM -2% | [11]; at 3.7 µM 0% | [11]; at 11.0 µM -4% | [11]; at 33.0 µM 3% | [11]; at 100.0 µM 9% | [12]; at 1.2 µM 4% | [12]; at 3.7 µM 2% | [12]; at 11.0 µM -2% | [12]; at 33.0 µM -10% | [12]; at 100.0 µM 13% | [13]; at 1.2 µM 2% | [13]; at 3.7 µM 2% | [13]; at 11.0 µM 2% | [13]; at 33.0 µM 19% | [13]; at 100.0 µM 24% | [14]; [16] -10% | [14]; [17] 41% | [14]; at 50.0 µM 57.8% | [15]; at 1.2 µM 9% | [15]; at 3.7 µM 6% | [15]; at 11.0 µM -20% | [15]; at 33.0 µM 11% | [15]; at 100.0 µM 6%
active: [4]; [17] 76% | [10]; [17] 87% | [10]; at 50.0 µM 73.7%
